± gives the standard deviation. A value given as a limit tells only on which side of the number the result lay.

The first experiment deals with MILI (PIWIL2) piRISC loaded with L1MC piRNA (26 nt). As to the kind of experiment: pre-steady-state target cleavage rate (min^-1); guide: L1MC piRNA 5'p-UAACUAAAUACUAUGCAAGCUGUAGG; higher = faster piRNA-guided slicing of the target. The settings on record: auxiliary factor: 500 nM mouse GTSF1. The procedure, abridged:
(§1)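 The method was Cleave-'n-Seq, in which uncleaved targets from a transcribed, DNA-blocked target RNA library were sequenced after exposure to active affinity-purified piRISC carrying one synthetic guide, with or without GTSF1 partner protein. Reactions contained 0.1 nM library, 1 nM piRISC and, where present, 500 nM GTSF1 in HEPES–potassium acetate buffer at 33 °C for 0–8 or 0–960 min. Reads were normalised to depth and to weakly complementary targets, three trials were pooled, and k3 was capped at 0.0001 min^-1. The pre-steady-state cleavage rate came from a burst-and-steady-state fit.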
With UCCUCCUACAGCUUGCAUAGUAUAUAGUAA, the “pre-steady-state target cleavage rate” value amounted to 0.147 ± 0.023.
UCCUGCUACAGCUUGCGAUAGUAUUUAGUUA: the “pre-steady-state target cleavage rate” value was determined as 0.0073 ± 0.0045.
In the case of UCCUGCUACAGCUUGCAUAGUUUUAGUUA, the “pre-steady-state target cleavage rate” value was found to be 0.0113 ± 0.0045.
Consider UCCUCCUACAGCUUGCAUAGUAAAAAGAAA, for which the “pre-steady-state target cleavage rate” value came out at 0.075 ± 0.02.
Turning to UCCUGCUACAGCUUGCAUAGAUUUUAGUAA, the “pre-steady-state target cleavage rate” value stood at 0.0161 ± 0.0046.
For UCCUGCUACAGCUUGCAUAGAAUUAAGUUA, the “pre-steady-state target cleavage rate” value turned out to be 0.048 ± 0.012.
As for UCCUGCUACAGCUUGCAUACUAUUUUGUUA, the “pre-steady-state target cleavage rate” value was 0.0252 ± 0.0096.
Same read-out and setting: the result for UCCUGGAUGAGCUUGCAUAGUAAUUAGAUA reads 0.0197 ± 0.0088; that for UCCUCCUACAGCUUGCAUAGUAUUAAGUAA, 0.17 ± 0.037; that for UCCUCCUACAGCUUGCAUAGAAUUUAGUAA, 0.148 ± 0.035.
Turning to UCCUCCUACAGCUUGCAUAGUAUUAACAAA, the “pre-steady-state target cleavage rate” value was found to be 0.11 ± 0.023.
As for UCCUGCUACAGCUUGCAUAGUUUUUAGAUA, the “pre-steady-state target cleavage rate” value came out at 0.0373 ± 0.011.
Still for that read-out and setting: the result for UCCUGGAUGAGCUUGCAUAGAAUUUAGUAA reads 0.0264 ± 0.011.
For the sequence UCCUGGAACAGCUUGCAUAGAAUUUAGUAA, the “pre-steady-state target cleavage rate” value was found to be 0.0627 ± 0.014.

A further experiment relates to EfPiwi piRISC loaded with L1MC piRNA (26 nt). The experiment is described as follows: pre-steady-state target cleavage rate (min^-1); auxiliary factor: 500 nM Ephydatia muelleri Gtsf1; guide: L1MC piRNA 5'p-UAACUAAAUACUAUGCAAGCUGUAGG; MIWI and MILI are mouse PIWI proteins and EfPiwi is from a freshwater sponge; tags in brackets are library labels; higher = faster piRNA-guided slicing of the target.
Conditions: not given
In a few lines:
as §1
UCCUGGUACAGCAUGCAUAGUAUUUAGAAA: the “pre-steady-state target cleavage rate” value turned out to be 0.00215 ± 0.002.
Turning to UCCUGGAUGUGCUUGCAUAGUAUUGAGUUA, the “pre-steady-state target cleavage rate” value turned out to be 0.00273 ± 0.0022.
In the case of UCCUCCUACAGCUUGCAUAGUAAUUAGAUA, the “pre-steady-state target cleavage rate” value was 0.00553 ± 0.0026.
Turning to UCCUGGUACACCUUGCAUAGUAUUUAGAUA, the “pre-steady-state target cleavage rate” value was determined as 0.00278 ± 0.0024.
Take UCCUGGAUCAGCUUGCAUAGUAAUUAGAUA: the “pre-steady-state target cleavage rate” value came to 0.00275 ± 0.0021.
On the same count and under the same terms, the result for UCCUGGUACAGCUUGCAUAGUAAUUACAAA reads 0.00331 ± 0.0026.
Same read-out and setting: the value for UCCUGGAACAGGUUCCAUAGUAUUUAGUUA was 0.00255 ± 0.0024; that for UCCUGGAUCAGCUUGCACUAGUAUUUAGUUA was 0.00365 ± 0.0027; that for UCCUGGAACAGCUUGCAUAGUAAAUAGAAA was 0.00337 ± 0.0028.
With UCCUGGAUGUCGAACGAUAGUGAUUUAGUUA, the “pre-steady-state target cleavage rate” value is below 0.0001.
In the case of UCCUGGAACUCGUUGCAUAGUAUUUAGAAA, the “pre-steady-state target cleavage rate” value amounted to 0.00502 ± 0.004.
On to UCCUGGAUGUCCUUGCAUAGUAUUUAGUCA, for which the “pre-steady-state target cleavage rate” value came to 0.00415 ± 0.004.
As to UCCUGCUACAGCUUCCAUAGUAUUUAGUUA, the “pre-steady-state target cleavage rate” value is 0.00342 ± 0.0012.
Still for that read-out and setting: the value for UCCUCCUACAGCUUGCAUAGUAUUUGUUA was 0.00561 ± 0.0026.
For the sequence UCCUGGUACAGCUUGCAUAGUAUUAAGAAA, the “pre-steady-state target cleavage rate” value was found to be 0.00387 ± 0.0017.
As for UCCUCGAUCAGCUUGCAUAGUAUUUAGAAA, the “pre-steady-state target cleavage rate” value stood at 0.00579 ± 0.0018.
As for UCCUGGAUCAGCUUGCAUAGUAUUAAGAAA, the “pre-steady-state target cleavage rate” value turned out to be 0.00459 ± 0.0022.
Same read-out and setting: the result for UCCUGGAUCUGCUUCCAUAGUAUUUAGUUA reads 0.00326 ± 0.0022.
On to UCCUGGUACAGCUUGCAUAGUAUUCAGUUA, for which the “pre-steady-state target cleavage rate” value came out at 0.00472 ± 0.0022.
Turning to UCCUCCUACAGCUUGCAUUGUAUUAAGUUA, the “pre-steady-state target cleavage rate” value was 0.00681 ± 0.0032.
As to UCCUGCUUGAGCUUGCAUAGUAUUUUCAAA, the “pre-steady-state target cleavage rate” value turned out to be 0.00207 ± 0.0018.
For the sequence UCCUGGUACAGCUUGCAUAGUAUUUAGGUA, the “pre-steady-state target cleavage rate” value was 0.00463 ± 0.0022.
In the case of UCCUGCUACUGCUUCCAUAGUAUUUAGUUA, the “pre-steady-state target cleavage rate” value came out at 0.00205 ± 0.0016.
UCCUGCUACUGCUUGCAUAGUAUUUACAAA: the “pre-steady-state target cleavage rate” value stood at 0.00262 ± 0.0024.
As for UCCUGCUACAGCUAGCAUAGUAUUUUGUUA, the “pre-steady-state target cleavage rate” value was 0.0057 ± 0.0021.
Regarding UCCUCCUACAGCUUGCAUAGUAUAUAGUAA, the “pre-steady-state target cleavage rate” value was 0.00441 ± 0.002.
Consider UCCUGCUACAGCUUGCGAUAGUAUUUAGUUA, for which the “pre-steady-state target cleavage rate” value came out at 0.00987 ± 0.0026.
Turning to UCCUGCUACAGCUUGCAUAGUUUUAGUUA, the “pre-steady-state target cleavage rate” value worked out at 0.00248 ± 0.0013.
Regarding UCCUCCUACAGCUUGCAUAGUAAAAAGAAA, the “pre-steady-state target cleavage rate” value was found to be 0.00287 ± 0.0026.
Still for that read-out and setting: the value for UCCUGCUACAGCUUGCAUAGAUUUUAGUAA was 0.0033 ± 0.0022; that for UCCUGCUACAGCUUGCAUAGAAUUAAGUUA was 0.00288 ± 0.0022; that for UCCUCCUACAGCUUGCAUAGGUAUUUAGUUA was 0.0036 ± 0.0026.
With UCCUGCUACAGCUUGCAUACUAUUUUGUUA, the “pre-steady-state target cleavage rate” value stood at 0.00432 ± 0.0019.
In the case of UCCUGGAUGAGCUUGCAUAGUAAUUAGAUA, the “pre-steady-state target cleavage rate” value amounted to 0.00341 ± 0.0028.
On to UCCUCCUACAGCUUGCAUAGUAUUAAGUAA, for which the “pre-steady-state target cleavage rate” value was found to be 0.00642 ± 0.0035.
UCCUCCUACAGCUUGCAUAGAAUUUAGUAA: the “pre-steady-state target cleavage rate” value is 0.00443 ± 0.0022.
As for UCCUCCUACAGCUUGCAUAGUAUUAACAAA, the “pre-steady-state target cleavage rate” value was 0.00454 ± 0.0033.
For UCCUGCUACAGCUUGCAUAGUUUUUAGAUA, the “pre-steady-state target cleavage rate” value is 0.00319 ± 0.0018.
On the same count and under the same terms, the value for UCCUGGAUGAGCUUGCAUAGAAUUUAGUAA was 0.00272 ± 0.0027.
As to UCCUGGAACAGCUUGCAUAGAAUUUAGUAA, the “pre-steady-state target cleavage rate” value is 0.00292 ± 0.002.
